Results on 27 compounds are retold here after PubChem BioAssay AID1053122 (Broad Institute, 2014).

Results with a measured potency or affinity are listed apart. Active and inactive are the calls of the source.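 Rule for the calls: active = CTGF level falls with dose and the fitted half-maximal dose is at most twice the top valid dose; inconclusive = flat fit with 30 to 70% drop, or a poor fit; inactive = the rest.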

The nature of this assay: CTGF mRNA reduction in DLD1 cells – cell-based, DLD1 colon cancer, RT-qPCR, cherry-pick, dose response (AID 1053122). Background: In qPCR the cycle at which signal appears reflects the starting amount.

Regarding `CC(C)NC(=O)N[C@@H]1CC[C@H](CC(=O)NCCCN(C)C)O[C@@H]1CO`, the result was inactive.

Turning to `COc1cccc(C#Cc2ccc3c(c2)O[C@@H](CN(C)C(=O)CN2CCOCC2)[C@@H](C)CN([C@@H](C)CO)S3(=O)=O)c1`, the compound was called inactive.

For the compound `CN(C)C(=O)c1ccc(-c2cccc(-c3nc(C(=O)NCc4ccccc4)cc4c3[C@@H](CCO)N([S@](=O)C(C)(C)C)C4)c2)cc1`, the compound was called inactive.

Regarding `C[C@@H]1CN([C@H](C)CO)C(=O)CCCn2nncc2CO[C@@H]1CN(C)C(=O)c1cc(-c2ccccc2)on1`, the outcome was inactive.

For `C[C@@H]1CN([C@H](C)CO)C(=O)c2ccccc2-c2ccccc2CO[C@@H]1CN(C)Cc1ccccc1C(F)(F)F`, the result was inactive.

Take `C[C@@H]1CN([C@@H](C)CO)C(=O)c2ccccc2-c2ccccc2CO[C@@H]1CN(C)S(=O)(=O)c1cn(C)cn1`: the compound was classed as inactive.

Take `COc1ccccc1C(=O)Nc1ccc2c(c1)C(=O)N(C)C[C@H](OC)[C@@H](C)CN(C(C)=O)[C@@H](C)CO2`: the call was inactive.

On to `Cc1ccccc1-c1ccc([C@H]2[C@@H](CO)N3CCCCN(S(=O)(=O)Cc4ccccc4)C[C@@H]23)cc1`, for which the compound was called inactive.

`C[C@@H]1CN([C@@H](C)CO)C(=O)Cc2cc(NC(=O)C3CCCCC3)ccc2O[C@@H]1CN(C)Cc1ccc(Cl)c(Cl)c1`: the compound was called inactive.

In the case of `Cc1ccc(S(=O)(=O)N2CC[C@H]3[C@H](CO)Nc4ccc(-c5cccc(C(=O)N(C)C)c5)cc4[C@H]32)cc1`, the compound was called inactive.

With `C/C=C/c1cccc(-c2nc(C(=O)Nc3nccs3)cc3c2[C@@H](CCO)N(C(=O)NC(C)C)C3)c1`, the result was inactive.

Regarding `NCC[C@H]1CC[C@@H](NC(=O)NC2CCCCC2)[C@H](CO)O1`, the compound was classed as inactive.

Turning to `COCC(=O)N1CC(=O)N2[C@H](CO)[C@@H](c3ccc(C#CC4CC4)cc3)[C@H]2C1`, the call was inactive.

With `COc1ccc2c3c(n(C)c2c1)[C@H](CO)N(S(C)(=O)=O)CC31CCN(C(=O)Nc2cccc(F)c2)CC1`, the outcome was inactive.

For the compound `C[C@@H]1CN([C@@H](C)CO)C(=O)c2ccccc2-c2ccccc2CO[C@H]1CN(C)C(=O)Nc1cccc(C(F)(F)F)c1`, the compound was called inactive.

Regarding `C[C@@H]1CC=CC[C@@H](c2cccc(Cl)c2)NC(=O)[C@@H](Cc2ccccc2)N(C)C(=O)c2ccccc2O1` (mixture of isomers), the call was inactive.

Take `CCCNC(=O)N1[C@H](C#N)[C@@H](c2ccc(C#Cc3cccc(F)c3)cc2)[C@@H]1CO`: the result was inactive.

For the compound `COc1ccccc1C#Cc1ccc([C@H]2[C@H](CO)N3CCCCN(C(=O)C4CCC4)C[C@@H]23)cc1`, the outcome was inactive.

On to `C[C@@H]1CN([C@H](C)CO)C(=O)CCCn2nncc2CO[C@@H]1CN(C)Cc1cccc(C(F)(F)F)c1`, for which the compound was called inactive.

On to `CO[C@@H]1CN(C)C(=O)c2cc(NS(=O)(=O)c3ccccc3C)ccc2OC[C@@H](C)N(S(=O)(=O)c2ccccc2)C[C@H]1C`, for which the compound was called inactive.

As to `CC(C)(C)[S@](=O)N1Cc2cc(C(=O)NCCc3ccncc3)nc(-c3cccc(-c4cccc(C#N)c4)c3)c2[C@@H]1CCO`, the compound was called inactive.

As for `C[C@@H]1CN([C@H](C)CO)C(=O)c2cccc(NC(=O)c3nc4ccccc4s3)c2O[C@H]1CN(C)C(=O)Nc1ccc2c(c1)OCO2`, the compound was classed as inactive.

`Cc1ccc(S(=O)(=O)N2CC[C@@H]3[C@H]2c2cc(-c4cccc(C(=O)N(C)C)c4)ccc2N[C@@H]3CO)cc1`: the result was inactive.

Turning to `O=C(CC1CC1)N1CC(=O)N2[C@@H](CO)[C@H](c3ccc(/C=C/c4ccccc4)cc3)[C@@H]2C1`, the compound was classed as inactive.

Take `COc1cccc(-c2ccc([C@@H]3[C@@H](C#N)N(C(=O)Cc4ccncc4)[C@@H]3CO)cc2)c1`: the compound was called inactive.

Turning to `COc1ccc(S(=O)(=O)Nc2ccc3c(c2)C(=O)N([C@@H](C)CO)C[C@H](C)[C@@H](CN(C)S(=O)(=O)c2ccc(Cl)cc2)OCCCC[C@@H](C)O3)cc1`, the outcome was inactive.

Regarding `COc1ccc(NC(=O)N(C)C[C@H]2Oc3c(NC(=O)CCCCCC(=O)Nc4ccccc4N)cccc3C(=O)N([C@H](C)CO)C[C@@H]2C)cc1`, the outcome was inactive.
